# Screening results from PubChem.
# Most compounds without a hit are left out; they make up all but 12% or so of the library.
# PI5P4K alpha inh = PI5P4K alpha (human) kinase inhibition; max response, %; PI5P4Kalpha enzyme, ADP-Glo luminescence, 60 min; stronger effect = lower value; P48426; AID 652105; 330,000 tested, 1.2% active; active = max response of -50% or lower; inconclusive = between -30% and -50%; inactive = -30% or higher; also: value at the top dose of about 77 µM; % is scaled to controls: 0 for no effect and ±100 for the full control effect
#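 qHTS, 1536-well: enzyme/substrate mix, compound by pin tool, 5 microM ATP final; RT 60 min; ADP-Glo reagents 1 (45 min) then 2 (30 min); luminescence.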
# PLK1 PBD block = blocks phosphopeptide binding to human PLK1 polo-box domain | Plk1 PBD binding of FITC phosphopeptide, fluorescence polarization | Potency, µM, for inactives: max response, negative = inhibition, usual class: inhibitors | 360,000 tested, 2.8% active | AID 720504; also: potency is read from the fitted curve at half-maximal effect; series mostly up to about 57 µM; % is scaled to controls: 0 for no effect and ±100 for the full control effect; nearly all actives have a fitted effect of over 65% in size
# Target sequence (P53350 whole entry, looked up, the tested form may be a part): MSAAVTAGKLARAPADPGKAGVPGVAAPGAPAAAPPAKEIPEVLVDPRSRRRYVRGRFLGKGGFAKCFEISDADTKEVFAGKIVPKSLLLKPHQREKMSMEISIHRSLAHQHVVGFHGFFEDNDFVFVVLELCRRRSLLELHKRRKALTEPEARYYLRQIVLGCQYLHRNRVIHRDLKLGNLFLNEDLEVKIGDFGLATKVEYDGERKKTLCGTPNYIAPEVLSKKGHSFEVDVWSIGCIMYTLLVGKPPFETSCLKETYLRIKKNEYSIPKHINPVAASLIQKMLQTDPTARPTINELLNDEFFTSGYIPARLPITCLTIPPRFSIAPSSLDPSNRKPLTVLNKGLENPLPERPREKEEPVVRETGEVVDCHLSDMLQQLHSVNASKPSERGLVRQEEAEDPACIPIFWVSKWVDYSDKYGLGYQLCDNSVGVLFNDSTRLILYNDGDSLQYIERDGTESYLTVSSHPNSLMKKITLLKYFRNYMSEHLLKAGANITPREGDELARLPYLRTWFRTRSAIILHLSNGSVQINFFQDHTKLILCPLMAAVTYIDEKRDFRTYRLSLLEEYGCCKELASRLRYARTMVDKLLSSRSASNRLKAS
# G9a inh = inhibitors of human histone lysine methyltransferase G9a | Q96KQ7 | G9a H3K9 monomethylation, AlphaScreen, 2 h | Potency, µM (doses to about 102 µM), for inactives: top-dose activity, negative = inhibition, most hits filed as inhibitors | 350,000 tested, 8.8% active | AID 504332; also: potency is read from the fitted curve at half-maximal effect; % is scaled to controls: 0 for no effect and ±100 for the full control effect; nearly all actives have a fitted effect of over 75% in size
#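 Readings reflect AlphaScreen signal from monomethyl-H3K9 antibody detection. HMT at 20 nM; substrate b-H3K9 500 nM; cofactor SAM 20 uM; 2 h RT reaction; compounds tested as titrations in qHTS with 15 min preincubation.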
# BAZ2B inh = BAZ2B (human) inhibition | AlphaScreen BAZ2B-H3K14Ac peptide displacement | Potency, µM (series often up to 114 µM), for the others: top-dose activity change, negative = inhibition, hits mostly inhibitors | 360,000 tested, 4.4% active | Q9UIF8; also: potency is read from the fitted curve at half-maximal effect; % is scaled to controls: 0 for no effect and ±100 for the full control effect; nearly all actives have a fitted effect of over 60% in size
#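 Protein-peptide AlphaScreen: BAZ2B 50 nM, b-H3K14Ac 50 nM, 1x PBS pH 7.4 + 0.01% Tween-20. Preincubation 30 min RT; cpd 30 min RT (top 110 uM); beads 20 min RT, light-protected.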
# JMJD2A Tudor = JMJD2A Tudor domain (human) inhibition; AID 504339; 390,000 tested, 4.4% active; Potency, µM (top dose mostly 114 µM), for the others: at the highest dose activity change, negative = inhibition, most hits filed as inhibitors; O75164; AlphaScreen JMJD2A-Tudor / H3K4me3 peptide binding; also: potency is read from the fitted curve at half-maximal effect; % is scaled to controls: 0 for no effect and ±100 for the full control effect; nearly all actives have a fitted effect of over 50% in size
# HP1b chromo inh = inhibitors of HP1-beta chromodomain binding to methylated histone tails; P83916; Potency, µM (highest dose often 114 µM), inactives show at the top dose activity change, negative = inhibition, hits mostly inhibitors; AID 540317; AlphaScreen HP1-beta / biotin-H3K9me3 peptide binding; 390,000 tested, 0.56% active; also: potency is read from the fitted curve at half-maximal effect; nearly all actives have a fitted effect of over 70% in size
#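 HP1-beta protein (50 nM final) preincubated 30 min at room temperature with biotinylated H3(1-18)K9me3 peptide (50 nM) in PBS pH 7.4, 0.01% Tween-20, then compound added for 30 min. AlphaScreen streptavidin donor/nickel chelate acceptor beads (10 ug/mL final), 30 min dark, luminescence read.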
# The depositor's hits bear a star; ? = inconclusive; . = no result given; [ ] = remark or other dose. Unless noted, calls follow the shape of the dose curve; as a rule, active = well fitted curve in the direction sought with a large enough effect; inconclusive = small, poorly fitted or top-dose-only effect, or another doubt; inactive = no such curve, though single readings can be large; an effect the other way counts as inactive or inconclusive.
SMILES,PI5P4K alpha inh,PLK1 PBD block,G9a inh,BAZ2B inh,JMJD2A Tudor,HP1b chromo inh
O=C(CSc1nc2ccccc2o1)Nc1nc2ccc(Br)cc2s1,-12,-24%,45µM*,-17%,-21%[11.4 µM],55%
CCOC(=O)c1c(NC(=O)CSc2nnc(-c3cccnc3)o2)sc(C(C)=O)c1C,-23,12µM*,10%[59 µM],?,18µM*,?
COc1cccc(C(=O)NCCS(=O)(=O)N(C)C2CCCCC2)c1,-2,-9%,22µM*,-6%,-9%,19%
COc1ccc(OCc2cc(C(=O)NCC3CCOCC3)no2)c(Cl)c1,-10,-10%,5%,-24%,-6%,25%
S=c1[nH]nc(CCSCc2ccccc2)n1-c1ccccc1,0,-7%,3.5µM*,?,40µM*,11%
O=C(CN1C(=O)/C(=C/c2ccccc2F)SC1=S)NC1C=CS(=O)(=O)C1 (stereo not drawn),-7,-19%,.,-32%,-11%,50%
Cc1ccc(OCCSc2ncnc3nc[nH]c23)cc1,9,-2%,40µM*,-7%,-6%,36%
CCCCN(C)CCCNC(=O)C1(O)c2ccccc2NC(=O)N1c1ccc(Cl)cc1 (stereo not drawn),-1,-4%,17%,-10%,1%,59%
COc1cccc(/C(C#N)=C/c2c(-c3ccc(Cl)cc3)nc3c(C)cccn23)c1,19,-14%,10µM*,?,?,?
CCOC(=O)c1ccc(NC(=O)c2cnn3c(=O)c4c(n(CC)c23)CCN(Cc2ccc(OC)cc2)C4)cc1,.,.,7%[59 µM],-18%,-29%,5%[57 µM]
Oc1cc2c(c(Cl)c1O)CCNCC2c1ccccc1 (stereo not drawn),?,-12%,11µM*,.,45µM*,-10%
O=C(Oc1ccc(Br)cc1C(=S)N1CCOCC1)c1ccc(F)cc1,-11,12µM*,.,?,-36%,-36%
CC1(C)N=C(Nc2nc3ccccc3o2)NC2=C1C(=O)CCC2,.,.,.,.,-30%,.
CCN(CC)c1ccc(/C=N/NC(=S)NCc2ccccc2)c(O)c1,4,-10%,-13%[59 µM],22µM*,-26%,-9%
O=C(CSc1nnc(-c2ccccc2)n1CC1CCCO1)N1CCCC1 (stereo not drawn),0,-4%,22%,-15%,-3%,21%
CC1CN(Cc2csc(-c3ccc(Cl)cc3)n2)CC(C)O1 (stereo not drawn),3,-5%,40µM*,50µM*,10µM*,?
CN1CCN(Cc2oc(CO)cc(=O)c2O)CC1,-6,-12%,?,?,56µM*,1%
Cc1cc(C)c(NC(=O)c2ccc3c(c2)NC(=O)C(C)S3)c(C)c1 (stereo not drawn),-2,-4%,13%[12.7 µM],-1%,-14%,20%
CCN(CC)CCN(Cc1cc2cc(C)cc(C)c2[nH]c1=O)C(=S)NCc1ccco1,4,-2%,?,-12%,?,-14%
O=C(Nc1ccncc1)c1ccc(Cl)c(S(=O)(=O)N2CCCC2)c1,-1,-8%,8%,12%,-15%,11%
COc1cc2c(cc1OC)C(c1ccc(O)cc1)NCC2 (stereo not drawn),3,7%,18%,-16%,-5%,26%
CC(NC(=O)c1ccco1)c1nc(-c2ccc(Cl)cc2)no1 (stereo not drawn),2,-11%,10%,-19%,7%,28%
CCOC(=O)C1=C(C)N(C)C(=O)C1CC(=O)O (stereo not drawn),.,?,-16%[59 µM],-3%,56µM*,-58%
C=CCC1CCCCC12NC(=O)N(c1ccccc1)N2 (stereo not drawn),-1,-9%,.,-1%,-10%,18%
COc1cccc(O)c1CN1CCC(Oc2ccc(C(=O)NCc3ccccn3)cc2)CC1,0,?,0%,-1%,?,12%
SMILES,PI5P4K alpha inh,PLK1 PBD block,G9a inh,BAZ2B inh,JMJD2A Tudor,HP1b chromo inh
Cn1c2cc(C=O)sc2c2cnn(Cc3ccccc3F)c(=O)c21,.,.,.,.,-18%,.
Cc1nc(-c2ccc(S(=O)(=O)N3CCN(c4cccc(Cl)c4)CC3)cc2)co1,.,.,-33%[59 µM],-6%,-26%,-1%[57 µM]
Cc1sc2nc[nH]c(=O)c2c1-c1ccc(Cl)cc1,0,-22%,.,-2%,-12%,28%
COc1ccccc1N1CC(C(=O)Nc2nnc(SCc3ccccn3)s2)CC1=O (stereo not drawn),0,-7%,?,-37%,-12%,24%
COc1ccc(NC(=O)c2c(NCc3cccc(F)c3)sc3c2CCCC3)c(OC)c1,.,.,10µM*,25µM*,?,?
CCOC(=O)c1c(C)[nH]c(CCC(=O)NC(C)c2ccccc2)c1C (stereo not drawn),.,.,-27%[59 µM],-3%,-13%,18%[57 µM]
CCOC(=O)c1cc(-c2ccccc2)n(-c2cccc(C(=O)Nc3cccc(F)c3)c2)c1C,.,.,-7%[59 µM],-25%,-32%,31%
O=S(=O)(c1ccc(-c2n[nH]c(=S)o2)cc1)N1CCCCC1,-77*,?,11µM*,?,-17%,?
COc1cc(NC(=O)CN(C)CCOc2ccccc2)c(C)cc1[N+](=O)[O-],-1,-7%,-15%,-24%,?,28%
CCOc1ccccc1NC(=O)C1CCN(S(=O)(=O)c2ccccc2)CC1,.,.,-8%[59 µM],0%,-13%,16%
CCCC(=O)Nc1ccccc1NC(=O)c1cc(OC)c(OC)c(OC)c1,1,-1%,89µM*,4%,-6%,37%
CCN1CCN(C(=S)c2ccc(O)cc2)CC1,?,4.7µM*,6.3µM*,-28%,-9%,-10%
COc1ccc(/C=C2/N=C(SC)NC2=O)cc1OC,6,-5%,5%,-10%,-1%,14%
Cc1cc(C)c(C)c(S(=O)(=O)N2CCC(C(=O)N3CCN(c4ccc(F)cc4)CC3)CC2)c1C,2,-3%,.,.,-21%,6%[57 µM]
CC(C)C(=O)N1CCN(c2ccccc2NC(=S)NC(=O)/C=C/c2ccco2)CC1,-7,-17%,.,.,-34%,-11%[57 µM]
C=CCn1cccc(C(=O)Nc2cc(OC)c(OC)c(OC)c2)c1=O,?,21µM*,-5%,-10%,32µM*,-11%
CCCSc1nc2sc3c(c2c(=O)[nH]1)CCN(Cc1ccccc1)C3,-27,-11%,10µM*,-2%,-27%[11.4 µM],10%
Cc1cc(C)cc(OCC(=O)NNC(=S)NC(=O)C2CC2)c1,-15,-15%,20µM*,4%,-34%,25%
O=C(CSc1nc2ccccc2nc1N1CCCCC1)N1CCN(c2ccccc2)CC1,8,-2%,35%,1%,24%,35%
